Laboratory results reported in PubChem BioAssay AID1159580 (chemical genetic matrix, 2015).
Among all 5,500 compounds or so, about 2,000 (36%) were called active. About 18% were inconclusive and are not listed. Rule as the data show it: active = normalized growth mostly below about 0.91 (no sharp cut-off); inconclusive = no clear call, values can overlap the other calls; inactive = mostly above about 0.92. Some of the results follow.

Assay: chemical genetic growth profiling, strain panel (AID 1159580);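 also: tested at 20 µM; growth read once vehicle control cultures reached saturation at 30 °C; 1 = growth at the plate median or of vehicle wells; lower values mean less growth of the strain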
Conditions: S. cerevisiae deletion strains, growth OD

Measured: normalized growth

N[C@H](CO)Cc1ccccc1
inactive: locus YAL021C, strain ccr4, stronger effect = lower value 1.01 | locus YAL026C, strain drs2, stronger effect = lower value 1.02 | locus YAL030W, strain snc1, stronger effect = lower value 1.03 | locus YBL061C, strain skt5, stronger effect = lower value 1.03 | locus YBR009C, strain hhf1, stronger effect = lower value 1.03 | locus YBR023C, strain chs3, stronger effect = lower value 1.02 | locus YBR171W, strain sec66, stronger effect = lower value 1.02 | locus YBR231C, strain swc5, stronger effect = lower value 1.02 | locus YBR279W, strain paf1, stronger effect = lower value 1.01 | locus YCL011C, strain gbp2, stronger effect = lower value 1.01 | locus YCL016C, strain dcc1, stronger effect = lower value 0.998 | locus YCL061C, strain MRC1, stronger effect = lower value 1.02 | locus YCL069W, strain vba3, stronger effect = lower value 1.02 | locus YCR088W, strain abp1, stronger effect = lower value 1.01 | locus YDL005C, strain med2, stronger effect = lower value 1.01 | locus YDL040C, strain nat1, stronger effect = lower value 1.02 | locus YDR001C, strain nth1, stronger effect = lower value 1.02 | locus YDR069C, strain doa4, stronger effect = lower value 1.04 | locus YDR137W, strain rgp1, stronger effect = lower value 1.01 | locus YDR159W, strain sac3, stronger effect = lower value 1.06 | locus YDR195W, strain ref2 1.02 | locus YDR297W, strain sur2, stronger effect = lower value 1.05 | locus YDR334W, strain swr1, stronger effect = lower value 1.02 | locus YDR335W, strain msn5, stronger effect = lower value 1.01 | locus YDR392W, strain spt3, stronger effect = lower value 0.927 | locus YEL003W, strain gim4, stronger effect = lower value 1.03 | locus YEL037C, strain rad23, stronger effect = lower value 1.01 | locus YEL061C, strain CIN8 (second series), stronger effect = lower value 1.02 | locus YER015W, strain faa2, stronger effect = lower value 1.03 | locus YER016W, strain bim1, stronger effect = lower value 1.03 | locus YER111C, strain swi4, stronger effect = lower value 1.02 | locus YER155C, strain BEM2 (second series), stronger effect = lower value 1.02 | locus YFR010W, strain ubp6, stronger effect = lower value 1.04 | locus YGL167C, strain pmr1, stronger effect = lower value 1.02 | locus YGL173C, strain kem1, stronger effect = lower value 1.03 | locus YGL227W, strain vid30, stronger effect = lower value 1.03 | locus YGL240W, strain doc1, stronger effect = lower value 1.02 | locus YGL253W, strain hxk2, stronger effect = lower value 1.03 | locus YHR013C, strain ard1, stronger effect = lower value 1.03 | locus YHR027C, strain rpn1, stronger effect = lower value 1.02 | locus YHR030C, strain SLT2, stronger effect = lower value 1.07 | locus YHR079C, strain IRE1, stronger effect = lower value 1.05 | locus YHR142W, strain chs7, stronger effect = lower value 1.03 | locus YJL092W, strain hpr5, stronger effect = lower value 1.02 | locus YJL095W, strain BCK1 (second series), stronger effect = lower value 1.02 | locus YJL095W, strain BCK1, stronger effect = lower value 1.06 | locus YJL115W, strain asf1, stronger effect = lower value 1.01 | locus YJL129C, strain trk1, stronger effect = lower value 1.03 | locus YJL154C, strain vps35, stronger effect = lower value 1.02 | locus YJL164C, strain tpk1, stronger effect = lower value 0.994 | locus YJL166W, strain qcr8, stronger effect = lower value 1.02 | locus YJL187C, strain SWE1, stronger effect = lower value 1.01 | locus YJR066W, strain TOR1, stronger effect = lower value 0.974 | locus YKL160W, strain elf1, stronger effect = lower value 0.996 | locus YKR026C, strain gcn3, stronger effect = lower value 1.02 | locus YKR091W, strain srl3, stronger effect = lower value 1.01 | locus YLL001W, strain dnm1, stronger effect = lower value 1.01 | locus YLL026W, stronger effect = lower value 1.02 | locus YLL041C, strain sdh2, stronger effect = lower value 1.01 | locus YLR027C, strain aat2, stronger effect = lower value 1.01 | locus YLR113W, strain HOG1, stronger effect = lower value 1.05 | locus YLR221C, strain rsa3, stronger effect = lower value 1.03 | locus YLR258W, strain gsy2, stronger effect = lower value 1.05 | locus YLR262C, strain YPT6 (second series), stronger effect = lower value 1.02 | locus YLR320W, strain mms22, stronger effect = lower value 1.03 | locus YLR342W, strain FKS1, stronger effect = lower value 1.03 | locus YLR357W, strain rsc2, stronger effect = lower value 1.05 | locus YLR370C, strain arc18, stronger effect = lower value 1.04 | locus YLR384C, strain iki3, stronger effect = lower value 1 | locus YML120C, strain ndi1, stronger effect = lower value 1.01 | locus YMR058W, strain fet3, stronger effect = lower value 1.02 | locus YMR125W, strain sto1, stronger effect = lower value 1.01 | locus YMR129W, stronger effect = lower value 1.01 | locus YMR205C, strain PFK2, stronger effect = lower value 1.02 | locus YMR231W, strain pep5, stronger effect = lower value 1.02 | locus YNL071W, strain lat1, stronger effect = lower value 1.02 | locus YNL183C, strain NPR1, stronger effect = lower value 0.974 | locus YNL209W, strain ssb2, stronger effect = lower value 1.01 | locus YNL248C, strain rpa49, stronger effect = lower value 1.06 | locus YNL322C, strain KRE1 (second series), stronger effect = lower value 1.02 | locus YNR049C, strain mso1, stronger effect = lower value 1.02 | locus YOR001W, strain rrp6, stronger effect = lower value 1.03 | locus YOR070C, strain gyp1, stronger effect = lower value 1.01 | locus YOR080W, strain dia2, stronger effect = lower value 1.02 | locus YOR083W, strain WHI5, stronger effect = lower value 1 | locus YOR106W, strain vam3, stronger effect = lower value 1 | locus YOR231W, strain MKK1, stronger effect = lower value 1.07 | locus YOR265W, strain rbl2, stronger effect = lower value 1.01 | locus YOR270C, strain vph1, stronger effect = lower value 1.06 | locus YOR290C, strain snf2, stronger effect = lower value 0.978 | locus YPL051W, strain arl3, stronger effect = lower value 1.03 | locus YPL078C, strain atp4, stronger effect = lower value 0.99 | locus YPL106C, strain sse1, stronger effect = lower value 1 | locus YPL240C, strain hsp82, stronger effect = lower value 1.02 | locus YPL256C, strain CLN2, stronger effect = lower value 1.04
